From PubChem
DT40 TDP1 CPT = growth inhibition of DT40 Tdp1-/-;hTDP1 cells with camptothecin (screen for TDP1 inhibitors). chicken DT40 Tdp1-/-;hTDP1 cells + 20 nM CPT, ATP luminescence, 48 h. Potency, µM (series often up to 46.2 µM), for the others: top-dose activity change, negative = growth inhibition, usual class: inhibitors. 420,000 compounds, 12% hits; further: potency means the concentration at half of the fitted maximal effect; nearly all actives have a fitted effect of over 55% in size
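Chicken DT40 Tdp1-/- cells stably complemented with human TDP1 were seeded at 400 cells/well in medium containing 20 nM camptothecin, exposed to pin-transferred compounds, and grown at 37 °C for at least 48 hr. Viability was read as ATP luminescence.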
IL1B secr inh = inflammasome signaling inhibition, IL-1 beta readout. THP-1 LPS/ATP IL-1B secretion, AlphaLISA, 16 h; stronger effect = lower value. activity change, % at 57.5 µM. 360,000 compounds, 4.7% hits; in the data active means activity change below about -50%; inconclusive means mostly about -30% to -49%
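Secreted IL-1B measured by AlphaLISA bead assay after 16 h compound exposure of THP-1 cells; compounds (final up to 57.5 uM) added 1 h before LPS (250 ng/mL) and ATP (1.25 mM) stimulation; lower signal means less secretion.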
ALOX12 inh = blocks human arachidonate 12S-lipoxygenase | P18054 | purified 12hLO, xylenol orange hydroperoxide absorbance | Potency, µM (titrated, usually from 108 µM), for inactives: top-dose activity change, negative = inhibition, actives largely listed as inhibitors | 580,000 compounds, 1.1% hits | AID 1671190; further: potency means the concentration at half of the fitted maximal effect
Target sequence (P18054 whole entry, looked up): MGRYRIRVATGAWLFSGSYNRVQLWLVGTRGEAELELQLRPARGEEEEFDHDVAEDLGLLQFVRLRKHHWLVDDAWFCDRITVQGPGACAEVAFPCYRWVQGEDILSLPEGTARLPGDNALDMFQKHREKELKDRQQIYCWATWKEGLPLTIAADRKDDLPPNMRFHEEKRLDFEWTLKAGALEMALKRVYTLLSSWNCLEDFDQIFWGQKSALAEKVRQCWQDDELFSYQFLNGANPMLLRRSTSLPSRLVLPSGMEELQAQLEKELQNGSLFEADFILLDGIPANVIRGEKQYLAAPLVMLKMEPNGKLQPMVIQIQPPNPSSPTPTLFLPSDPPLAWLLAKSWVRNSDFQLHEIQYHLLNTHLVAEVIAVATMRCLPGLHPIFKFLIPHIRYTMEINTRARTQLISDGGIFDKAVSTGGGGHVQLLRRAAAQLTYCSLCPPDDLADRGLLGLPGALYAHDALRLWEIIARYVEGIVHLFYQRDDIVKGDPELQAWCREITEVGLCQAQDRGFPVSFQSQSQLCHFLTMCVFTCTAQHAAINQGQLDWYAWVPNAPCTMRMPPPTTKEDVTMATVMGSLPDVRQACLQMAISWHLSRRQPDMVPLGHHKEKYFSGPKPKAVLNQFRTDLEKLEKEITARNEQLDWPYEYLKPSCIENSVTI
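Purified human 12hLO (150 nM final) in 25 mM Hepes, 0.01% Triton X-100, pH 7.0 was preincubated 15 min at room temperature with compound. Then 40 uM arachidonic acid was added, 30 min. Hydroperoxide was read by Fe-XO absorbance ratio 573/405 nm.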
DT40 TDP1 no CPT = qHTS for Inhibitors of human tyrosyl-DNA phosphodiesterase 1 (TDP1): qHTS in cells in absence of CPT; DT40 Tdp1-/- hTDP1 cells, no CPT, ATP luminescence, 48 h; AID 686978, 2013; Potency, µM (highest dose often 46.2 µM), for inactives: at the highest dose activity change, negative = growth inhibition, actives largely listed as inhibitors; 420,000 compounds, 15% hits; further: potency means the concentration at half of the fitted maximal effect; nearly all actives have a fitted effect of over 55% in size
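Compound effects on proliferation are scored in DT40 Tdp1-/-;hTDP1 cells in the absence of CPT. ATP levels (CellTiter-Glo luminescence) are recorded after a ≥48 hr, 37 °C incubation.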
HT1080NT lethal = kills 2HG-producing HT-1080-NT fibrosarcoma cells; HT-1080-NT fibrosarcoma viability, CellTiter-Glo ATP luminescence, 48 h; Potency, µM (series often up to 46.1 µM), inactives show at the highest dose activity, negative = less viability, usual class: cytotoxic; 360,000 compounds, 1.6% hits; AID 686970;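 further: NT is the 2HG producing partner of a matched IDH1 knockdown line; potency means the concentration at half of the fitted maximal effect; 0% = DMSO-treated cells and -100% = media-only wells without cells; nearly all actives have a fitted effect of over 55% in size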
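Fibrosarcoma NT cells, 750 per well in 5% FBS RPMI, were exposed to compound for 48 hours. Viability: CellTiter-Glo luminescence.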
HT1080 IDH1KD tx = HT-1080 IDH1 knockdown cell toxicity (counter line). HT-1080 IDH1 knockdown viability, ATP luminescence, 48 h. Potency, µM (highest dose often 46.1 µM), for inactives: at the top dose activity, negative = toxicity, hits mostly cytotoxic. 360,000 compounds, 2% hits;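 further: potency means the concentration at half of the fitted maximal effect; 0% = DMSO wells and -100% = cell-free medium wells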
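In this qHTS, HT-1080 cells depleted of IDH1 are exposed for 48 h at 37 °C to compound titrations. Toxicity is scored from CellTiter-Glo luminescence, with DMSO as full viability and medium alone as none.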
The depositor's hits bear a star; i = inactive; ? = inconclusive; nt = no result given; ! = not confirmed by another sample; [ ] = remark or other dose. Shown is part of a subset that was picked to be rich in hits. Unless noted, the call rests on the fitted dose curve; in most records, active means well fitted curve in the direction sought with a large enough effect; inconclusive means small, poorly fitted or top-dose-only effect, or another doubt; inactive means no such curve, though single readings can be large; an effect the other way counts as inactive or inconclusive. Unless noted, on the % scale 0 is the no-effect control and ±100 the full control effect.

SMILES	DT40 TDP1 CPT	IL1B secr inh	ALOX12 inh	DT40 TDP1 no CPT	HT1080NT lethal	HT1080 IDH1KD tx
COc1cccc(NC(=O)CN(C)C(=O)COc2ccccc2Cc2ccccc2)c1	?	26.2	447.9%	29.1µM*	-5.1%	-12.4%
CCOC(=O)c1cc2c(=O)n3ccccc3nc2n(CC2CCCO2)c1=NC(=O)c1ccc(F)cc1 (configuration not stated)	-16.9%	nt	4.6%	4.0%	nt	nt
COc1ccc(/C=C(/C#N)c2nc(-c3cc4ccccc4oc3=O)cs2)cc1	?	nt	-16.4%	14.6µM*	nt	nt
CCc1ccc(CNC(=O)c2ccc3nc(SCc4ccc(F)cc4)n(C)c3c2)cc1	14.6µM*	nt	-19.0%	20.6µM*	nt	nt
COc1ccccc1CNC(=O)C1CC2Cn3c(nc4cc(Cl)c(Cl)cc43)C2N1C (configuration not stated)	?	?	11.2µM*	23.1µM*	?	-18.7%
Cc1nn(CC(=O)Nc2ccccc2F)c(=O)c2c(C)n(-c3ccc(Cl)cc3)nc12	23.1µM*	nt	?	?	nt	nt
COc1ccc(/C=C/C(=O)NC(=S)NNC(=O)c2cccnc2)cc1	?	30.9	-4.6%	?	-1.8%	-22.5%
COc1ccc(-n2nc(C(=O)NCC(=O)N3CCN(c4ccccc4F)CC3)c3ccccc3c2=O)cc1OC	?	?	-21.7%	13µM*	0.9%	-5.5%
Cc1cc(C)nc(SCC(=O)Nc2nc(-c3ccccc3)c(-c3ccccc3)o2)n1	?	-0.7	10.9%	23.1µM*	2.1%	2.1%
CCOc1ccc(NC(=O)Cc2c[nH]c3ccccc23)cc1	-2.8%	nt	6.7%	-14.7%	nt	nt
Cc1cccc(CNC(=O)CCn2c(=O)c3cccn3c3ccc(F)cc32)c1	-19.8%	nt	-20.4%	-25.0%	nt	nt
CC(C)NC(=O)c1ccccc1OCC1CCCN(Cc2cn(C)c3ccccc23)C1 (configuration not stated)	nt	nt	22.8%	nt	nt	nt
COc1ccccc1NC(=O)COc1cccc2c1CCNC2=O	10.3µM*	-1.6	4.5%	6.51µM*	-16.4%	-9.8%
O=C(O)COc1ccc(-c2nccc3c2C(=O)N(Cc2cccc(C(F)(F)F)c2)CC(COc2cccc(F)c2)O3)cc1 (configuration not stated)	nt	nt	4.2%	nt	nt	nt
COc1ccc(S(=O)(=O)n2oc(=O)cc2-c2ccccc2)cc1OC	-6.9%	-6.7	14.1µM*	-6.8%	9.7%	12.6%
CN1C(=C2C(=O)OC(C)(C)OC2=O)Sc2ccccc21	?	-0.6	-19.4%	18.4µM*	3.4%	-0.1%
CCCCc1ccc(NC(=O)CSc2nc(=O)n(CCN(CC)CC)c3c2CCC3)cc1	?	-80.0*	?	?	-1.6%	-1.6%
CN(Cc1ccccc1)C(=O)c1ccc(Nc2nc(C(N)COCc3ccccc3)cs2)nc1 (configuration not stated)	?	?	1.2%	?	23.1µM*	?
O=c1c(-c2ccc(F)cc2)nc2cncnc2n1C1CC1	4.6%	nt	0.0%	1.5%	nt	nt
CC(CNC(=O)CCn1c(=O)c2cccn2c2ccc(F)cc21)c1ccccc1 (configuration not stated)	13µM*!	0.0	?	?	-0.2%	3.4%
Cc1nc(NCc2ccc(S(=O)(=O)N(C)C)cc2)cc(C2CC(O)C2)n1 (configuration not stated)	nt	nt	41.9%	nt	nt	nt
Fc1ccc(-c2csc(-c3cccnc3)n2)cc1	nt	nt	-11.2%	nt	nt	nt
O=S(=O)(c1ccc(C2CCCCC2)cc1)N1CCCC1	?	-64.7*	0.0%	?	-1.2%	2.2%
CC(C)c1cnc2c(c1SCC(=O)NCc1ccccc1Cl)c(=O)n(C)c(=O)n2C	-3.2%	nt	20.6%	-19.5%	nt	nt
CCCC1=Nc2cc(C(=O)NC(C)c3ccccc3)ccc2Sc2ccc(C)cc21 (configuration not stated)	?	nt	-12.2%	?	nt	nt
SMILES	DT40 TDP1 CPT	IL1B secr inh	ALOX12 inh	DT40 TDP1 no CPT	HT1080NT lethal	HT1080 IDH1KD tx
O=C(OCC#CCSc1nc2ccccc2s1)c1cccc2ccccc12	nt	nt	-1.9%	nt	nt	nt
CCCc1noc(-c2cn(C3CCN(C(=O)c4cc(F)ccc4Cl)CC3)nn2)n1	nt	nt	37.8%	nt	nt	nt
CCOC(=O)N1CCN(C(=O)CN2C(=O)NC(c3ccccc3)(c3ccccc3)C2=O)CC1	8.9%	24.2	-6.6%	-20.9%	-16.0%	-15.7%
C[C@H](O)[C@@H](C(=O)N1CCN(C(=O)OC(C)(C)C)CC1)n1cc(CCCCNC(=O)OC(C)(C)C)nn1	-23.4%	0.5	3.4%	?	5.5%	2.2%
COc1ccc(C)cc1NC(=O)c1ccc(=O)n(Cc2ccccc2)c1	?	nt	-18.3%	23.1µM*	nt	nt
CC(C)C[C@H](NC(=O)c1ccccc1)C(=O)N1CCC[C@H]1C(=O)NCc1ccccc1	nt	nt	-2.2%	nt	nt	nt
O=C(NC(=S)NNC(=O)c1cnccn1)c1ccc(F)cc1	3.26µM*	85.4	?	5.17µM*	?	?
Cc1ccc(S(=O)(=O)N(C)C)cc1NC(=O)C(C)OC(=O)c1cc[n+]([O-])cc1 (configuration not stated)	-1.6%	10.8	2.7%	-0.1%	10.2%	11.5%
Cc1cc2c(=O)n(C)c(SCC(=O)Nc3ccccc3)nc2s1	-25.5%	41.4	20.1%	?	-9.0%	-8.9%
COc1ccc(/C=N/Nc2snc(SC)c2C#N)cc1OC	16.4µM*	-11.7	217.2%	?	-29.2%	?
COCCN(CCOC)c1nc(-c2ccccc2)nc2ccccc12	?	?	0.5%	?	0.2%	-2.7%
CCOc1ccc(N(CC(=O)N2CCN(c3ccccc3OC)CC2)S(=O)(=O)c2ccc(C)cc2)cc1	?	i	-15.0%	20.6µM*	0.2%	3.8%
CCc1c(CN2CCN(c3ccc(F)cc3)CC2)csc1C	?	nt	44.7µM*!	?	nt	nt
CCc1nnc(NC(=O)CSc2nc3ccccc3o2)s1	-1.9%	-2.8	2.9%	-11.2%	-4.9%	-2.7%
COc1cc(/C=C(\C#N)c2nc3ccccc3[nH]2)ccc1OCC(=O)OC(C)C	nt	nt	-6.0%	nt	nt	nt
COCC(=O)NCCSc1c(C)[nH]c2ccccc12	1.5%	-4.3	4.4%	8.3%	17.8%	4.3%
CCCC(NC(=O)c1ccc(Br)o1)c1nc2ccccc2[nH]1 (configuration not stated)	16.4µM*	-9.2	344.4%	?	5.1%	2.2%
CCOc1ccc(C=Nc2ccc(/C=C/c3ccnc4ccccc34)cc2)cc1OCC	15.8µM*	nt	nt	10µM*	nt	nt
COc1ccc(C)cc1S(=O)(=O)N(CC(=O)Nc1ccc2c(c1)OCCO2)Cc1ccccc1	10µM*	-6.7	19.4%	?	-2.6%	-27.6%
Cc1ccc(S(=O)(=O)NC2CC2)cc1C(=O)Nc1ccccc1C(=O)NC1CC1	nt	nt	13.9%	nt	nt	nt
Cc1ncoc1C(=O)N1Cc2ccccc2OC2(CCN(C)CC2)C1	nt	nt	50.4%	nt	nt	nt
O=C1CCCc2c1[nH]c1ccc(C34CC5CC(CC(C5)C3)C4)cc21	nt	nt	20.3%	nt	nt	nt
COc1cc(-c2nc3sccn3c2Nc2c(C)cccc2C)ccc1O	?	nt	-0.6%	?	nt	nt
